Measurements as given in the supplement of paper PMC6555819.

Assays:
Assay in all cases: PBM binding z-score (relative to random genomic background probes); higher = stronger binding; sequences stand for … in GC…GCGATTGACAGCGTAGAATGAAGG
[1] = system: RARb homodimer (NR concentration 270 nM)
Outline: (§1)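 Binding buffer was PBS pH 7.4 with 2% milk, 0.02% Triton X-100, 1 mM DTT, 0.2 mg/mL BSA and 0.4 mg/ml salmon testes DNA. In it, ligand-free nuclear receptor dimers were incubated 1 h on custom Agilent 4×180K protein-binding microarrays carrying double-stranded probes. Antibodies against each partner (one per run) detected binding, and z-scores were calculated against random background probes after regression normalization of scanned fluorescence.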

[2] = system: RARg:RXRa (NR concentration 270 nM, RXRa partner concentration 90 nM)
Outline: as §1

[3] = system: RARg homodimer (NR concentration 270 nM)
Outline: as §1

[4] = system: RXRa DBDmut IVT, anti-RXR (DBD mutation: RXRa K156A/R161A, NR concentration 90 nM)
Outline: as §1

[5] = system: RXRa homodimer (NR concentration 180 nM)
Outline: as §1

[6] = system: THRa:RXRa (NR concentration 90 nM, RXRa partner concentration 90 nM)
Outline: as §1

[7] = system: THRa homodimer (NR concentration 90 nM)
Outline: as §1

[8] = system: VDR homodimer (NR concentration 270 nM)
Outline: as §1

Row | Sequence | PBM binding z-score [1] | PBM binding z-score [2] | PBM binding z-score [3] | PBM binding z-score [4] | PBM binding z-score [5] | PBM binding z-score [6] | PBM binding z-score [7] | PBM binding z-score [8]
1 | TCATATAGGTGAAGGTGAAAGTCGAACGATATGA | 1.3 | 1.42 | 1.48 | 0.518 | 1.6 | 0.793 | -0.343 | -0.0365
2 | TCTATTAGTTGATTAGGGCAACGGAAACAGCGGA | 0.377 | 0.729 | 0.882 | 0.972 | 0.448 | 0.578 | 0.239 | 0.264
3 | GTACCAAGGTGAATAGGTCCTTGATGAGTAGGCG | 0.586 | 0.974 | 0.683 | -0.522 | 0.785 | 1.23 | 0.287 | -0.46
4 | CCAGACAGGTGAGAAGGTAGCTCAGCCTCGATTA | 0.12 | 0.0158 | -0.00904 | -0.104 | -0.128 | -0.29 | -0.679 | -0.24
5 | ATCCAAAGGTCGACGAGGTGAGTATACACCGTTT | 3.09 | 4.27 | 4.1 | 1.22 | 4.44 | 3.66 | 1.12 | 0.772
6 | CCAGACAGGTGCGAAGGTAACTCAGCCTCGATTA | -0.418 | -0.29 | -0.243 | 0.384 | -0.121 | -0.305 | -0.159 | -0.453
7 | ACTAGCCGGCCAAGGGTCACTCAAGATTAGTCCG | 3.6 | 3.96 | 3.47 | -0.0861 | 3.65 | 2.5 | 0.383 | 0.509
8 | TCTCGTAGATCAGCAGGTTAAGAAAGCTGGCCAA | -0.209 | -0.0899 | -0.67 | 0.451 | 0.405 | 0.0434 | -0.546 | -0.597
9 | CATACAGGGTCAGCTACGCCAGAGTAGGGACGGC | 2.9 | 4.44 | 4.43 | 1.69 | 4.11 | 2.73 | 0.834 | 1.09
10 | CGAACTAGGTCATCCAGGACATTGAATACATTGA | 3.11 | 3.95 | 4.63 | 2.66 | 2.95 | 3.87 | 2.27 | 3.47
11 | GCATATAGGTAATACAAGGTGAAATTCCGATTGT | 0.44 | 0.518 | 0.637 | 0.228 | 0.614 | 4.06 | 0.848 | 0.0965
12 | CGTCCAAGGGCAAAGGTCAGTGAAGAGATGACGG | 4.71 | 6.32 | 5.49 | 1.64 | 6.15 | 3.45 | 0.298 | 1.34
13 | CTCGTAAGGTCGGTTGAGGTGAGTATACGGATAA | 1.99 | 1.89 | 2.09 | 1.26 | 1.44 | 5.11 | 2.39 | 0.937
14 | ATCCCTAGGTAAAGATAGTTCAGTGAATGCAAAT | 1.19 | 0.428 | 0.526 | 0.103 | 0.295 | 0.844 | 0.169 | 0.524
15 | ATATGTAGGTTAGCTGGGGTCATTCTGACTAGGC | 3.66 | 3.88 | 2.79 | 2.08 | 5.12 | 5.12 | 3.04 | 5.3
16 | TCATATATGTAAATGCTAGGTGAAAGTCCGATCT | 0.368 | 0.1 | 0.244 | 1.18 | 0.654 | 1.01 | 0.597 | -0.0734
17 | CAAACTAGGTCACCGGATGGTCAAAGTCCGCATG | 4.02 | 5.82 | 5.58 | 1.74 | 4.05 | 3.57 | 1.85 | 1.1
18 | CGTCAAAGTTCAACAAAGGTAACGTAAAGCACGC | 4.37 | 5.63 | 6.4 | 4.53 | 4.82 | 4.66 | 0.367 | 3.16
19 | CAAACTAGGTCAAGGACAAAGTCGGTTTGTGCCA | 3.2 | 3.97 | 4.91 | 1.39 | 2.52 | 3.58 | 2.25 | 0.988

Row | Sequence | PBM binding z-score [1] | PBM binding z-score [2] | PBM binding z-score [3] | PBM binding z-score [4] | PBM binding z-score [5] | PBM binding z-score [6] | PBM binding z-score [7] | PBM binding z-score [8]
20 | ATATGTAGGTTAGCTGGGTTCATTCAGACTAGGC | 1.47 | 1.58 | 0.836 | 2.97 | 2.38 | 3.54 | 0.442 | 6.88
21 | CCTATTATTTGACCATAAGGGCAACCGAAGCTCG | 2.16 | 1.05 | 1.21 | 1.06 | 0.762 | 1.83 | 2.31 | 2.19
22 | CAAACTAGGTGACGAAAGGTCAAAGTCGAATGAC | 4.9 | 6.2 | 6.26 | 1.41 | 7.46 | 4.22 | 1.33 | 2.22
23 | CGAACGAGGGCATGCGTTGATAGCAAATGCCGAT | 0.766 | 1.03 | 1.55 | 2.39 | 0.91 | 0.988 | -0.0968 | 1.21
24 | ACTAGCATGCCAAGTTTGGGTCACTCAAACAAAG | 1.71 | 1.43 | 0.744 | -0.167 | 0.674 | 2.19 | 0.882 | 0.673
25 | GCTTGTAGATCGAGGTTAAGAAAGACTAAGCTAA | 0.303 | 0.377 | 0.00467 | 0.166 | 1.04 | 1.38 | -0.253 | -0.273
26 | CCTTACGGGTGACTGACAGGTTATAGCATTTGGA | 0.601 | 1.07 | 0.559 | 0.115 | 0.941 | 0.72 | -0.154 | -0.209
27 | GCATATAGGTAATACAAGGTGATAGTCCGATTGT | -0.0222 | 0.537 | 0.59 | 0.172 | 0.526 | 3.48 | 0.413 | -0.123
28 | ATCTCTAGGTAACAAGTTCAGTGCAAGAGAGGAC | 1.96 | 1.28 | 1.46 | 0.886 | 0.703 | 2.19 | 1.03 | 3.19
29 | GCTGACAGGTGAAACGCAGGTAACTCAGGGTGGC | 0.252 | 0.825 | 0.362 | -0.702 | 0.505 | 1.27 | -0.547 | -0.647
30 | GCAGACAGGTGAAACGCAGCTAACTCAGGGTGGC | -0.474 | -0.209 | -0.0146 | -0.543 | -0.0388 | -0.192 | -0.872 | -1.11
31 | TGAATGAGGTTATAAGATGAGGGAACGTTGCAAA | 0.278 | 1.31 | 1.12 | 0.817 | 1.76 | 1.77 | 0.282 | 0.388
32 | AGTCAAAGTTCATCTAGGCAACGTAAGATATGCT | 3.91 | 5.49 | 6.04 | 4.78 | 4.97 | 2.22 | -0.142 | 4.64
33 | GCATATAGGTATTACAAGGTGAAAGTCCGATTGT | 0.63 | 0.464 | 0.464 | 0.414 | 0.523 | 3.76 | 1.14 | -0.251
34 | GCAGACAGGTGAAACGCAGGAAACTCAGGGTGGC | 0.0136 | 0.246 | 0.0798 | -0.424 | 0.715 | 0.142 | -0.634 | -0.569
35 | TATTGTAGATCAGCAGGTTAAGAAAGCTGGCCAA | -0.28 | -0.0508 | 0.00581 | -1.23 | 0.171 | 0.0661 | -0.952 | -0.39
36 | TTATATAGGTAAAAGGTGAAAGTCGGTGTGGTAA | 1.62 | 2.08 | 0.991 | 0.197 | 2.87 | 1.77 | 0.486 | 0.445
37 | CGTCCAATGTCAAGGTCAGTGAAAGAGACTCGAA | 3.45 | 3.38 | 4.06 | 1.1 | 2.22 | 2.91 | 2.18 | 1.57
38 | GCTCGGAGGACAAGGCCAGAGCTTTGTCCGTAGA | 0.141 | -0.322 | -0.004 | -1.09 | -1.17 | 0.254 | -0.595 | -0.801

Row | Sequence | PBM binding z-score [1] | PBM binding z-score [2] | PBM binding z-score [3] | PBM binding z-score [4] | PBM binding z-score [5] | PBM binding z-score [6] | PBM binding z-score [7] | PBM binding z-score [8]
39 | CTACCAAGCTGAACAAGGTCGTTGATTACTATTC | 1.13 | 0.311 | 0.109 | 1.3 | 0.787 | 1.86 | 1.46 | 2.1
40 | TCTTGTAGATCAAGCAGGTTAAGGAAGCCTGAGT | 0.203 | 0.0317 | -0.28 | 0.415 | 0.299 | 0.262 | -0.359 | 0.166
41 | CCGAATGGGGCAAAGGTTACCATACTCAGTACGA | 2.37 | 3.65 | 1.72 | 0.549 | 4.27 | 1.86 | -0.191 | 0.204
42 | GCAATTAGTTGAAAGGGCAACCGAATGATTCTCG | 2 | 1.14 | 1.24 | 0.685 | 1.25 | 0.471 | -0.13 | 0.159
43 | GATAAAGGGTCAAGGCCAGAGTACGCGTATTGAT | 4.87 | 6.46 | 6.91 | 2.52 | 6.59 | 3.38 | 0.263 | 2.36
44 | CTCGAAAGGTCGGTCGAGGTGAGTATACGGATAA | 2.4 | 3.1 | 3.3 | 0.728 | 2.47 | 5.04 | 0.386 | 0.0425
45 | CGTCCAAGGTCAAAGTCAGTGAAAGAGACTCGAA | 3.32 | 5.86 | 6.34 | 3.91 | 5.95 | 3.5 | 1.72 | 2.46
46 | CCTACTGGGCGAAAGGTCATTGATTCCAATGCTC | 4.3 | 5.19 | 4.82 | 1.01 | 5.76 | 2.95 | 0.374 | 2
47 | ACTAGCTGGCCAAGGGTCACTCAAGATTAGTCCG | 3.54 | 3.78 | 3.54 | 0.138 | 3.9 | 2.48 | 0.0817 | 0.917
48 | ATCTGTAGGTTAAGGGTCATTCAGGTTGGTTCGC | 4.02 | 5.03 | 3.89 | 2.02 | 6.57 | 3.69 | 2.07 | 4.28
49 | CGTCCAAGATCAAAGGTCAGTGAAGAGATGACGG | 4.44 | 4.65 | 4.54 | 0.609 | 5.07 | 2.59 | 0.239 | 1.07
50 | CCTCGGAGGCCAGAAGGTCAGAGCTGTCCGCTTT | 3.49 | 3.66 | 3.12 | -0.11 | 2.05 | 1.67 | 0.0524 | -0.311
51 | ACTATTCGTTGAGACGAGGGCAACCGATAGGTTG | 1.26 | 0.489 | 0.81 | 0.393 | 0.523 | 1.33 | 0.648 | 0.643
52 | GCTGCTAGGTCAACTGCTGGTCAGCTAAAGCTCG | 3.54 | 5.38 | 5.45 | 1.4 | 2.79 | 2.92 | 0.954 | -0.195
53 | CGAACTAGGCCATTGACAGGACAGTGAATAGTAA | 0.319 | 0.281 | 0.586 | 0.349 | 0.0322 | 0.198 | -0.102 | -0.193
54 | TCTTGTTGATCAGCAGGTTAAGAAAGCTGGCCAA | 0.158 | -0.129 | -0.598 | 0.635 | 0.257 | 0.181 | -0.779 | -0.748
55 | CCTTACGTGTCAAGGTTATAGCACGGGTGGTACG | 1.28 | 1.34 | 1.35 | -0.145 | 1.11 | 1.57 | 0.906 | 0.926
56 | CAAACTAGGTCACGACAGGTCAAAGTCGAATGAC | 4.83 | 6.43 | 6.78 | 2.05 | 6.08 | 5.05 | 2.47 | 2.23
